Data published in PMC4336329 (PLoS ONE, 2015).
Screen size: about 310,000 compounds; about 2,200 (0.71%) showed an effect of 50% or more. Effects have a minus sign here. What follows is part of a selection rich in strong results, with near analogues and random picks from the rest.

Target: human ether-à-go-go-related gene (hERG) potassium channel (human, UniProt Q12809)
Assay: primary screen, population patch clamp on CHO cells stably expressing hERG; higher = less effect of the substance

Chain of human ether-à-go-go-related gene (hERG) potassium channel (Q12809 whole entry, looked up): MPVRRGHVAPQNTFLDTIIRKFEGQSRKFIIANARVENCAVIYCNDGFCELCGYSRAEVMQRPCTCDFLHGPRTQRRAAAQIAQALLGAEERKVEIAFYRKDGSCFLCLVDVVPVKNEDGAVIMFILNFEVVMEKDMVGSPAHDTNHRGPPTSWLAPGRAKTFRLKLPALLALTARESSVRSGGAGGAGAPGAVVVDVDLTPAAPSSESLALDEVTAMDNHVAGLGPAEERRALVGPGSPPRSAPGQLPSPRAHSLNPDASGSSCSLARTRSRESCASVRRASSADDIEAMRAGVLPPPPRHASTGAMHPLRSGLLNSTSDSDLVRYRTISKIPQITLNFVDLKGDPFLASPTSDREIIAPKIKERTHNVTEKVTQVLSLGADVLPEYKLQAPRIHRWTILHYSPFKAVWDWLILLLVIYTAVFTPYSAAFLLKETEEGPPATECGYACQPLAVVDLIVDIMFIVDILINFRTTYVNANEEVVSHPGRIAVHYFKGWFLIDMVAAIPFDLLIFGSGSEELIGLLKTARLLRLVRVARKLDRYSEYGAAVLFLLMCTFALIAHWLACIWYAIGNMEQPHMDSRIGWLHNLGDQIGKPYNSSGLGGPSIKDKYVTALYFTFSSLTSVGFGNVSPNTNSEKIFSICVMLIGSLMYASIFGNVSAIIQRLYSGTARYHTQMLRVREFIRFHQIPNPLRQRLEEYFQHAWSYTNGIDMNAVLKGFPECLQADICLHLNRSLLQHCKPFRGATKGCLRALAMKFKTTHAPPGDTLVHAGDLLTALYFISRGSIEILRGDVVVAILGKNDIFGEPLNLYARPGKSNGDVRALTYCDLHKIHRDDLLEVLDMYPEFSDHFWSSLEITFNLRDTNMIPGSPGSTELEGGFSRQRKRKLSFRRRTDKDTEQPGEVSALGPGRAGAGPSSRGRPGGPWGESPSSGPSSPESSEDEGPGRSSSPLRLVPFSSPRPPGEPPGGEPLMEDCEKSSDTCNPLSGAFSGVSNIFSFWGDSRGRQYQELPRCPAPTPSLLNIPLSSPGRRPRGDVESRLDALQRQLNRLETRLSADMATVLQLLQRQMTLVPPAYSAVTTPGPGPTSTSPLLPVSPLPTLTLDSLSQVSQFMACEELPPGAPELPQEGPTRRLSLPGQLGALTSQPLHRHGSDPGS

SMILES	hERG current change (%, negative = inhibition) at 1uM
CCCOc1ccc(C2C(C(=O)c3ccc(C)o3)=C(O)C(=O)N2Cc2ccco2)cc1OCC (centres unmarked)	14.9%
O=C(NCCN1CCOCC1)c1cc2cc(Br)ccc2oc1=O	0.63%
Cc1ccc(F)cc1NC(=O)CN1CCN(Cc2ccccc2)CC1	-16.8%
O=C(CN(c1ccc([N+](=O)[O-])cc1)S(=O)(=O)c1ccccc1)N1CCCCC1	-0.85%
COc1ccc(C)cc1C1=Nc2ccccc2C1(C)C	13.4%
CCn1ncc(CN2CCC(Oc3cc(C(=O)NC4CC4)ccc3OC)CC2)c1C	1.05%
C=CCn1c(=N)n(CC(O)COc2ccccc2OC)c2ccccc21.Cl (centres unmarked)	-43.5%
CCSc1ccccc1C(=O)N1CCN(c2ccc([N+](=O)[O-])cc2)CC1	-41%
Cl.OC(c1cccc(Cl)c1)(c1cccc(Cl)c1)C1CN2CCC1CC2 (centres unmarked)	-69.6%
CC(=O)N1CCN(C(=O)C2(NC(=O)Nc3ccccc3Cl)CCCCC2)CC1	14.2%
O=C(c1cccs1)N1CCN(c2nc3ccccc3s2)CC1	7.28%
O=C(COc1ccc2ccccc2c1)N1CCN(C(=O)c2ccc([N+](=O)[O-])cc2)CC1	-69.3%
Clc1ccc(C[n+]2cc(-c3ccccc3)n3c2CCC3)cc1.[Cl-]	7.34%
CCOc1ccccc1NC(=O)C(NCC1(N2CCCCC2)CCCCC1)c1ccccc1.O=C(O)C(=O)O (centres unmarked)	-57.4%
Cc1ccc(S(=O)(=O)c2cc3c(=O)n4ccccc4nc3n(CC3CCCO3)c2=N)cc1C (centres unmarked)	9.33%
COc1ccccc1-c1nc2n(n1)C(c1cccs1)C(C(=O)Nc1cccnc1)=C(C)N2 (centres unmarked)	0.0177%
C/C=C(\C)C(=O)NCCN1C2=NC[C@H](C(C)C)N2C[C@@H]1Cc1ccc(OC)cc1	-46.6%
COc1cc(CN2CCC(CO)(CCOc3ccccc3)CC2)cc(OC)c1	-8.26%
O=[N+]([O-])/C=C/c1c(OCc2ccccc2)ccc2ccccc12	-3.83%
CN(C)Cc1c(O)ccc2occ(C(=O)c3ccc(F)cc3)c12	-57.5%
O=C(N/N=C/c1ccc(-c2cccc([N+](=O)[O-])c2)o1)[C@H]1C[C@@H]1c1ccccc1	3.49%
COc1cc(NC(=O)CN2CCN(Cc3ccc4c(c3)OCO4)CC2)cc(OC)c1.O=C(O)C(=O)O	-9.16%
Cl.Nc1nc(N2CCCCC2)nc2ccccc12	-15.9%
CCOc1ccc(CC(=O)NNC(=S)NC2CCCCC2)cc1OCC	7.2%
CSc1nc(NCc2ccccc2)c2c3c(sc2n1)CN(C)CC3	-64.2%

SMILES	hERG current change (%, negative = inhibition) at 1uM
CCOCCN1CCN(c2nnc3n2-c2ccc(Cl)cc2C(c2ccccc2Cl)=NC3)CC1.O=CO	-57.6%
O=C(c1ccc(-c2ccc([N+](=O)[O-])cc2)o1)N1CCCCC1	-10.5%
COc1ccc(NC(=O)c2cc([N+](=O)[O-])ccc2N2CCN(C)CC2)cc1	-15.5%
COC(=O)c1ccccc1NC(=O)CN1CCCCCC1	16.5%
Cc1cc(C)c2nc(N3CCC(C(=O)NCc4cccnc4)CC3)sc2c1	-50.6%
CC1(C)Cc2c(cnn2-c2ccc(F)cc2)C(NC(=O)C2CCC2)C1 (centres unmarked)	-56.8%
CCOC(=O)c1c(NC(=O)CCS(=O)(=O)c2ccccc2)sc2c1CCN(C)C2.Cl	-9.18%
CCCCCCCCCCCCCCCC(=O)OC/C=C(C)/C=C/C=C(C)/C=C/C1=C(C)CCCC1(C)C	10.2%
CN1CCN(C(=O)C2CCC(=O)N(Cc3cccc(C(F)(F)F)c3)C2)CC1 (centres unmarked)	6.99%
OCC1(Cc2ccccc2)CCN(C2CCN(c3ccc(F)c(F)c3)CC2)CC1	-124%
Cc1ccc(NC(=O)Cn2cccc2C2=NC(c3ccccc3)CO2)c(C)c1 (centres unmarked)	3.9%
O=C(Nc1ccc(-c2csc(Nc3ccccc3)n2)cc1)c1cc([N+](=O)[O-])cc(C(F)(F)F)c1	4.72%
O=C(O)C(=O)O.c1ccc(COc2ccc(OCCCN3CCCCC3)cc2)cc1	-57.7%
CC(=O)N1CCN(CCN=CC2=C(O)CC(c3cccs3)CC2=O)CC1 (centres unmarked)	10.4%
COCCOc1cnn(-c2cc(Oc3ccc(C)cc3)ncn2)c(=O)c1Cl	7.88%
C=CCNC(=S)/C(=C(\[O-])c1ccc(Cl)cc1)[n+]1ccccc1	11.2%
COCC(C)N1CCC(n2nccc2NC(=O)c2ccccc2Cl)CC1 (centres unmarked)	-1.49%
O=C(NCCc1ccccc1F)/C(=C/c1cccnc1)NC(=O)c1ccccc1	-3.24%
CC(C)c1ccc(NC(=O)CSc2nnc(-c3ccccn3)n2C)cc1	-4.65%
CCC(=O)N1CCN(c2ccccc2NC(=O)Cc2ccc(Cl)cc2)CC1	-41.5%
CCC(=O)Nc1ccc(S(=O)(=O)Nc2cccc(C)c2)cc1OC	6.57%
O=C(CNC(=S)N(CCCN1CCOCC1)Cc1cccs1)NCc1ccccc1Cl	-35.5%
CC1CCc2c(sc(NC(=O)COC(=O)c3ccccc3NCc3ccco3)c2C#N)C1 (centres unmarked)	12.9%
CNC(=O)CN(c1cc(C)ccc1C)S(C)(=O)=O	2.83%
CC(C)(C)NC(=O)CSc1nccn1Cc1ccccc1	5.85%
